# Screens: PubChem, several laboratories
# This is a sample that favours compounds with a hit; in the whole collection about 1.4% have one here.
# Bim-Bcl-W: disrupts Bim peptide binding to human Bcl-W | Q92843 | bead-based flow cytometry | inhibition, % at 10 µM | actives 0.02% (n = 190,000);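 further: 0% = bound tracer without compound and 100% = peptide blocker; higher means less fluorescent Bim peptide bound to Bcl-W beads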
# Target sequence (Q92843 whole entry, looked up): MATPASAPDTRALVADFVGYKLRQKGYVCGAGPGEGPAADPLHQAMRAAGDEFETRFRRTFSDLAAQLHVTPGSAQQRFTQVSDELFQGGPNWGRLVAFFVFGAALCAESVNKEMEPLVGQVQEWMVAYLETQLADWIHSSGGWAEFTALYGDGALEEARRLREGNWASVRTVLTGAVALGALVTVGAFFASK
# Bcl-XL Bim block: human Bim-Bcl-XL interaction inhibition | Q07817 | Bim peptide-Bcl-XL binding, bead flow cytometry, fluorescence | actives 0.04% (n = 190,000) | AID 1007 | inhibition, % at 10 µM
# Bim-Bcl-B: inhibitors of Bim-Bcl-B interaction, human. Q9HD36. bead-based flow cytometry, Bim peptide-Bcl-B binding. inhibition, % at 10 µM. actives 0.073% (n = 190,000). AID 951;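 further: 0% = tracer peptide without compound and 100% = reference inhibitor peptide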
# Target sequence (Q9HD36 whole entry, looked up): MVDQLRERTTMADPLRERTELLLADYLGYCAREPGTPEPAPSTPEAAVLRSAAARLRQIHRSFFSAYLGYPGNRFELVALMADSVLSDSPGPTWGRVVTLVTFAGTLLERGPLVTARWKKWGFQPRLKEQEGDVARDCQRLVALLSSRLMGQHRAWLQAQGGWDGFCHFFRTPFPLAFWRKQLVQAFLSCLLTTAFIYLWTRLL
# Bfl-1 Bim block: human Bim-Bfl-1 interaction inhibition | actives 0.12% (n = 190,000) | Bead-based flow cytometry, Bim-Bfl-1 binding inhibition | inhibition, % at 10 µM;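 further: 0% = wells without compound plus tracer and 100% = blocker peptide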
# Target sequence (Q16548 whole entry, looked up): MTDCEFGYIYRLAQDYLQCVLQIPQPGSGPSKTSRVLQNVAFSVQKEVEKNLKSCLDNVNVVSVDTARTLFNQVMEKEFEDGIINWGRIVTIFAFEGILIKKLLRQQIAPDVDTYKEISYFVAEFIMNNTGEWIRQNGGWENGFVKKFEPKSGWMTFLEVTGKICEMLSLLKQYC
# Bim-Bcl-2: human Bim-Bcl-2 interaction inhibition; P10415; Bead-based flow cytometry, Bim peptide-Bcl-2 binding; inhibition, % at 10 µM; actives 0.06% (n = 190,000); AID 950; in the data active means inhibition above about 40%;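 further: 0% = no compound wells with probe peptide and 100% = reference peptide inhibitor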
# Wee1 degr inh: blocks degradation of human Wee1 kinase | P30291 | HeLa Luc-Wee1K328M stability, luciferase luminescence; 100% = proteasome inhibitor MG132 effect | reporter increase, % at 5 µM | actives 1.2% (n = 220,000);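 active means activation above the mean of all tested compounds plus 3 SD, set per screening run, cut at about 8.8% in these data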;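 further: cells exposed to compound for 20 h before luminescence read; 0% = DMSO alone and 100% = MG132 at 30 µM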
# Starred values were filed as active, the others as inactive; . = no result shown; ! = a repeat was not active. Unless noted, no stated cut-off is given here; in the data, active means inhibition above about 40%.
SMILES,Bim-Bcl-W,Bcl-XL Bim block,Bim-Bcl-B,Bfl-1 Bim block,Bim-Bcl-2,Wee1 degr inh
CC1CC(C)CN(CCOc2ccc(Br)cc2)C1 (stereo not drawn),-5,-1,-4,1,0,0
Nc1cc(S(=O)(=O)Nc2cc(Cl)ccc2Cl)ccc1N1CCCC1,.,.,.,.,.,1
O=C(NC1=NCCS1)c1cccc(OC(F)F)c1,-3,-2,-5,-8,-2,11*
COC(=O)/C=C/C(=O)Nc1cccc(C(F)(F)F)c1,17,27,17,19,10,3
Cc1nc2ccccc2n1C1CCN(CC(=O)NCc2ccc(F)cc2)CC1,1,1,64*,30,59*,-2
COCCCNC(=O)c1ccccc1Oc1ccccc1,0,-4,-3,-14,-5,14*
CC(C)(C)c1ccc(OCCCC(=O)Nc2ccc(S(N)(=O)=O)cc2)cc1,-3,0,2,-2,-4,-1
Cc1ccc(/C=C/C(=O)c2ccccc2)cc1,1,0,1,0,-1,8.9*
CCn1c(COc2ccc(OC)cc2)nnc1SCc1nc2ccccc2c(=O)[nH]1,-4,-1,-8,-5,-3,9.8*
Brc1ccc(C2=Nc3cccc4cccc(c34)N2)o1,4,-1,-5,12,1,-1
CCCCOc1ccc(C(C)NC(=O)C2CCCN(S(=O)(=O)CCC)C2)cc1 (stereo not drawn),0,-6,-5,-1,-2,0
COc1ccc(Oc2nc(-c3cccnc3)nc3ccccc23)cc1,.,.,.,.,.,-2
Oc1c(N=Nc2ccccc2)sc2ccccc12,.,.,.,.,.,9.8*
Cc1ccc2nc(NC(=O)COC(=O)c3ccccn3)sc2c1,-1,-1,-6,-5,3,9.3*
Cc1ccnc(N(C(=O)c2cccs2)C(=O)c2cccs2)c1,0,2,-1,-5,-1,12*
COc1ccc(Cl)cc1-c1nc(SCC(=O)NC2CC2)n[nH]1,2,3,8,7,3,-3
O=C(Nc1cc2cc([N+](=O)[O-])ccc2oc1=O)c1cccs1,0,-4,-10,-6,0,1
COc1ccc(NC(=O)Cn2c(CCC(=O)O)ccc2-c2ccc(C)cc2)cc1,1,-1,0,-2,-1,4
COc1ccc(NC(=O)CCC(=O)OCc2ccc([N+](=O)[O-])cc2)cc1,-4,-2,-2,-2,-4,1
CN(CC1CCOCC1)C(=O)CC1C(=O)NCCN1Cc1ccc(-c2ccccc2)cc1 (stereo not drawn),0,0,-1,-6,-2,9.1*
O=C(N/N=C/c1ccccc1OC(F)F)c1cc(-c2ccncc2)nc2ccccc12,-5,-5,-7,-6,-8,11*
O=C(COC(=O)/C=C/c1ccccc1Cl)NCc1ccco1,-4,-2,-6,-6,-6,-1
COc1cccc(C2=NOC(C(=O)Nc3cccnc3Cl)C2)c1 (stereo not drawn),0,0,0,-4,1,-2
CC(NC(=O)C1CCN(S(=O)(=O)N2CCC3(CC2)OCCO3)CC1)c1ccccc1 (stereo not drawn),0,-7,-3,-4,-3,11*
CC(C)Cn1c(=O)c(C(=O)NCc2ccccn2)c(O)c2ccccc21,3,9,-5,-11,-8,12*
SMILES,Bim-Bcl-W,Bcl-XL Bim block,Bim-Bcl-B,Bfl-1 Bim block,Bim-Bcl-2,Wee1 degr inh
CCOC(=O)N1CCN(C(=O)c2ccc(CS(=O)(=O)c3ccccc3OC)o2)CC1,3,-9,-5,-10,-4,-4
COc1ccc(N(C(=O)c2ccncc2)S(=O)(=O)c2cccs2)cc1,.,.,.,.,.,9.1*
CNC(=O)c1ccc(-c2nc(-c3ccccc3)cs2)cc1,0,0,2,2,2,3
O=C(/C=C/c1ccccc1Cl)c1ccc(O)cc1,.,.,.,.,.,1
Clc1ccc(-n2ncc3c(NCC4CCCO4)ncnc32)cc1 (stereo not drawn),2,-3,-5,-7,-9,9.6*
COc1ccc(-n2ncc3c(N4CCC(C(N)=O)CC4)ncnc32)cc1,-3,-1,-3,-2,-2,2
O=C(OCC(=O)c1ccc[nH]1)c1ccccc1,1,2,74*,52*,79*,2
COc1ccc(C2=Nn3c(nnc3-c3ccco3)SC2)cc1OC,29,44*,26,8,14,0
CCOc1c(Cl)cc(CNc2ccc(N3CCCC3)cc2)cc1OC,15,1,-11,41*,12,-2
CCCCN1C(=O)NC(NC(=O)C2CC2)(C(F)(F)F)C1=O (stereo not drawn),0,-2,-3,-2,0,5
O=C(OCc1nnc(-c2ccc(Cl)cc2)o1)C12CC3CC(CC(O)(C3)C1)C2,0,2,2,3,3,9.8*
COc1cc(/C=C(\C#N)C(=O)Nc2cccnc2)ccc1OC(C)C,-2,-5,-4,-2,-4,11*
C=CCn1c(SCC(=O)Nc2cc(C)c(Cl)cc2OC)nnc1-c1ccco1,-2,-6,-7,-11,-7,0
CN(CCc1ccccn1)C(=O)CCC1CCCN(C(=O)c2c3c(nn2C)CCCC3)C1 (stereo not drawn),2,0,-2,-6,0,4
Cc1nc2c3cc(F)ccc3n(CCN3CCCCC3)c2s1,-9,-8,-4,-2,0,9.7*
CNc1ncc(C(=O)c2ccc(Cl)cc2)s1,2,0,7,-3,3,9.6*
Cc1cccc(C(=O)Nc2cccc(Br)c2)c1[N+](=O)[O-],0,-1,-5,-5,-4,-1
COc1cc(NC(=O)COC(=O)/C=C/c2ccccc2Cl)cc(OC)c1,1,-4,0,0,-2,9.0*
COc1ccc(S(=O)(=O)N2CCOC2CNC(=O)C(=O)NCc2ccco2)cc1OC (stereo not drawn),.,.,.,.,.,-1
Cc1ccc(CNC(=O)c2cc3c(-c4ccc(Cl)cc4)nn(C)c3s2)o1,-2,-1,-3,-2,-6,9.6*
O=C(NNC(=O)C1CC1c1ccccc1)c1cccc([N+](=O)[O-])c1 (stereo not drawn),-3,-6,-10,-13,-8,11*
O=C(NC1=C(NC2CCS(=O)(=O)C2)C(=O)c2ccccc2C1=O)c1ccccc1 (stereo not drawn),22,5,7,56*,11,-2
CCOC(=O)N1CCC(N2CCCC(C(=O)c3cccc(OC(C)C)c3)C2)CC1 (stereo not drawn),.,.,.,.,.,-1
Nc1c(C(=O)N/N=C/c2cccnc2)cnn1-c1ccccc1,-4,-6,-8,-2,-5,9.6*
O=C(CSc1nnc(NC(=O)c2ccc3c(c2)OCO3)s1)NCc1ccco1,1,-2,-1,-4,1,0
Nc1cc(-c2ccccc2)ccc1O,4,-1,-3,-1,-2,10*!
CCOc1c(Cl)cc(CNCc2ccccn2)cc1OC,-2,-4,-4,-7,-3,9.0*
Cc1ccc(/C=C/C(=O)c2ccccc(=O)c2O)c(C)c1,15,7,-28,32,23,1
O=[N+]([O-])c1cccc(-c2nc(-c3ccccc3)no2)c1,-1,-2,-3,-7,-5,0
Cc1nc2cc(Cl)c(Cl)cc2n1CCCO,.,.,.,.,.,10*
